Results published in PubChem BioAssay AID1159580 (chemical genetic matrix, 2015).
Screen size: about 5,500 compounds; about 2,000 (36%) were called active. Inconclusive results (about 18%) are left out. Rule as the data show it: active = normalized growth mostly below about 0.91 (no sharp cut-off); inconclusive = no clear call, values can overlap the other calls; inactive = mostly above about 0.92. Some of the results follow.

Test: chemical genetic growth profiling, strain panel (AID 1159580);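 also: tested at 20 µM; growth read once vehicle control cultures reached saturation at 30 °C; 1 = growth at the plate median or of vehicle wells; lower values mean less growth of the strain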
Conditions: S. cerevisiae deletion strains, growth OD

Measured: normalized growth

Cc1nc(-c2ccc(C(F)(F)F)cn2)[nH]c(=O)c1Cl
inactive: locus YAR019C, strain CDC15, hits give low values 0.899 | locus YBL105C, strain PKC1, hits give low values 0.932 | locus YBR135W, strain CKS1, hits give low values 0.916 | locus YBR136W, strain MEC1, hits give low values 0.922 | locus YBR160W, strain CDC28, hits give low values 0.922 | locus YDL017W, strain CDC7, hits give low values 0.938 | locus YDL028C, strain MPS1, hits give low values 0.909 | locus YDL101C, strain DUN1, hits give low values 0.939 | locus YDL108W, strain KIN28, hits give low values 0.921 | locus YDL132W, strain cdc53, hits give low values 0.905 | locus YDL214C, strain PRR2, hits give low values 0.86 | locus YDR052C, strain DBF4, hits give low values 0.943 | locus YDR054C, strain cdc34, hits give low values 0.887 | locus YDR226W, strain ADK1, hits give low values 0.924 | locus YDR477W, strain SNF1, hits give low values 0.833 | locus YER123W, strain YCK3, hits give low values 0.692 | locus YER133W, strain GLC7, hits give low values 0.831 | locus YFL009W, strain cdc4, hits give low values 0.896 | locus YFL029C, strain CAK1, hits give low values 0.901 | locus YFR003C, strain YPI1, hits give low values 0.929 | locus YFR019W, strain FAB1, hits give low values 0.908 | locus YFR028C, strain CDC14, hits give low values 0.918 | locus YGR040W, strain KSS1, hits give low values 0.834 | locus YGR052W, strain FMP48, hits give low values 0.815 | locus YGR092W, strain DBF2, hits give low values 0.689 | locus YHR079C, strain IRE1, hits give low values 0.639 | locus YHR082C, strain KSP1, hits give low values 0.945 | locus YHR205W, strain SCH9, hits give low values 0.978 | locus YIL147C, strain SLN1, hits give low values 0.919 | locus YJL095W, strain BCK1, hits give low values 0.675 | locus YJL128C, strain PBS2, hits give low values 0.928 | locus YJL157C, strain FAR1, hits give low values 0.813 | locus YJR016C, strain ILV3, hits give low values 0.924 | locus YJR066W, strain TOR1 (second series), hits give low values 0.769 | locus YJR066W, strain TOR1, hits give low values 0.848 | locus YKL048C, strain ELM1, hits give low values 0.927 | locus YKL067W, strain YNK1, hits give low values 0.857 | locus YKL101W, strain HSL1, hits give low values 0.88 | locus YKL193C, strain SDS22, hits give low values 0.903 | locus YKL203C, strain TOR2, hits give low values 0.886 | locus YLR133W, strain CKI1, hits give low values 0.857 | locus YLR403W, strain SFP1, hits give low values 0.809 | locus YML070W, strain DAK1, hits give low values 0.825 | locus YMR001C, strain CDC5, hits give low values 0.914 | locus YMR205C, strain PFK2 (second series), hits give low values 0.859 | locus YMR277W, strain FCP1, hits give low values 0.893 | locus YNL006W, strain LST8, hits give low values 0.957 | locus YNL020C, strain ARK1, hits give low values 0.853 | locus YNL161W, strain CBK1, hits give low values 0.912 | locus YNL183C, strain NPR1, hits give low values 0.696 | locus YNL207W, strain RIO2, hits give low values 0.919 | locus YNL222W, strain SSU72, hits give low values 0.905 | locus YNL307C, strain MCK1 (second series), hits give low values 0.826 | locus YOL078W, strain AVO1, hits give low values 0.896 | locus YOL136C, strain PFK27, hits give low values 0.868 | locus YOR061W, strain CKA2, hits give low values 0.858 | locus YOR119C, strain RIO1, hits give low values 0.821 | locus YOR231W, strain MKK1, hits give low values 0.685 | locus YOR329C, strain SCD5, hits give low values 0.93 | locus YPL031C, strain PHO85, hits give low values 0.787 | locus YPL153C, strain RAD53, hits give low values 0.755 | locus YPL204W, strain HRR25, hits give low values 0.777 | locus YPL209C, strain IPL1, hits give low values 0.926 | locus YPR025C, strain CCL1, hits give low values 0.923 | locus YPR106W, strain ISR1, hits give low values 0.95 | locus YPR111W, strain DBF20, hits give low values 0.937 | strain NNK1, hits give low values 0.932 | strain TSCII, hits give low values 0.888
active: locus YLR113W, strain HOG1, hits give low values 0.651 | locus YPL256C, strain CLN2, hits give low values 0.72

CN1CCC23CCCC[C@H]2C1Cc1ccc(O)cc13 (stereo partly drawn)
inactive: locus YAL040C, strain CLN3, hits give low values 1.01 | locus YCL061C, strain MRC1 (second series), hits give low values 1 | locus YDR363W, strain ESC2, hits give low values 1.03 | locus YER002W, strain NOP16, hits give low values 0.998 | locus YGR229C, strain SMI1, hits give low values 1.04 | locus YJR075W, strain HOC1, hits give low values 1.01 | locus YNL153C, strain GIM3, hits give low values 1.02 | locus YNL175C, strain NOP13, hits give low values 1.01 | locus YNL197C, strain WHI3, hits give low values 1.05 | locus YNL224C, strain SQS1, hits give low values 1.01 | locus YNL322C, strain KRE1, hits give low values 1.02 | locus YOR083W, strain WHI5 (second series), hits give low values 0.989 | locus YPL055C, strain LGE1, hits give low values 0.998
